Experimental findings from PubChem BioAssay (EPA / NIEHS) are described below.

Read-out in test [1]: Pyruvate Dehydrogenase Kinase 4 (PDK4), PDK4 (gene 5166)
The test is described as follows: LTEA_HepaRG_PDK4: Life Technologies and Expression Analysis (LTEA) Assay for Pyruvate Dehydrogenase Kinase 4 (PDK4) using HepaRG (AID 2283525). As to conditions: mRNA level, 48 h; actives raise or lower the signal. The procedure, abridged:
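HepaRG cells plated 48 h, then switched to serum-free induction medium and exposed in duplicate for 48 h to 8 half-log concentrations from 100 uM in 0.5% DMSO. PDK4 mRNA measured by qRT-PCR, normalized to ACTB, GAPDH and POLR2A; bidirectional fit versus DMSO.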

Read-out in test [2]: NAD(P)H dehydrogenase [quinone] 1 (NQO1), NQO1 (gene 1728)
As to the kind of experiment: LTEA_HepaRG_NQO1: Life Technologies and Expression Analysis (LTEA) Assay for NAD(P)H dehydrogenase [quinone] 1 (NQO1) using HepaRG (AID 2283526). As to conditions: mRNA level, 48 h; actives raise or lower the signal. In a few lines:
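Differentiated HepaRG cells, plated 48 h and then switched to serum-free induction medium, were exposed in duplicate for 48 h to 8-point half-log concentrations up to 100 uM in 0.5% DMSO. mRNA measured by qRT-PCR, normalized to ACTB, GAPDH, POLR2A; bidirectional fit versus DMSO.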

Read-out in test [3]: succinate dehydrogenase complex iron sulfur subunit B (SDHB), SDHB (gene 6390)
As to the kind of experiment: LTEA_HepaRG_SDHB: Life Technologies and Expression Analysis (LTEA) Assay for succinate dehydrogenase complex iron sulfur subunit B (SDHB) using HepaRG (AID 2283528). As to conditions: mRNA level, 48 h; actives raise or lower the signal. The procedure, abridged: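 A human HepaRG culture in serum-free induction medium received test chemicals for 48 h over an eight-point range capped at 100 uM. SDHB expression change was quantified by qRT-PCR.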

Read-out in test [4]: Signal transducer and activator of transcription 3 (Homo sapiens) (UniProt P40763)
The test is described as follows: LTEA_HepaRG_STAT3: Life Technologies and Expression Analysis (LTEA) Assay for Signal transducer and activator of transcription (STAT3) using HepaRG (AID 2283529). Particulars: mRNA level, 48 h; actives raise or lower the signal. The procedure, abridged:
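Differentiated HepaRG cells, serum-free induction medium, dosed 48 h in duplicate, 8 half-log concentrations from 100 uM in 0.5% DMSO. STAT3 mRNA by qRT-PCR, normalised to ACTB, GAPDH, POLR2A; bidirectional fit versus DMSO.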

Read-out in test [5]: sulfotransferase 2A1 (SULT2A1), SULT2A1 (gene 6822)
As to the kind of experiment: LTEA_HepaRG_SULT2A1: Life Technologies and Expression Analysis (LTEA) Assay for sulfotransferase 2A1 (SULT2A1) using HepaRG (AID 2283531). Particulars: mRNA level, 48 h; actives raise or lower the signal. The procedure, abridged: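 Cells were plated and cultured 48 h, switched to serum-free induction medium, then dosed in duplicate for 48 h (8 concentrations, max 100 uM). RNA was isolated and SULT2A1 expression measured by qRT-PCR; gain or loss of signal fitted relative to DMSO.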

Read-out in test [6]: Transforming Growth Factor (TGFA), TGFA (gene 7039)
The test is described as follows: LTEA_HepaRG_TGFA: Life Technologies and Expression Analysis (LTEA) Assay for Transforming Growth Factor (TGFA) using HepaRG (AID 2283532). As to conditions: mRNA level, 48 h; actives raise or lower the signal. In a few lines: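 Differentiated HepaRG cells exposed 48 hours in serum-free induction medium, 0.5% DMSO vehicle, 8-point half-log series from 100 uM, in duplicate. TGFA mRNA by TaqMan qRT-PCR, normalised to ACTB, GAPDH, POLR2A; bidirectional fit versus DMSO.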

Read-out in test [7]: Transforming Growth Factor (TGFB1), TGFB1 (gene 7040)
As to the kind of experiment: LTEA_HepaRG_TGFB1: Life Technologies and Expression Analysis (LTEA) Assay for Transforming Growth Factor (TGFB1) Transporter using HepaRG (AID 2283533). Particulars: mRNA level, 48 h; actives raise or lower the signal. The procedure, abridged: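 Expression change of TGFB1 in human HepaRG cells is measured after a 48 h chemical exposure, up to 100 uM in 0.5% DMSO vehicle. Curves are fitted in both directions relative to the DMSO baseline.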

Read-out in test [8]: Tumor necrosis factor receptor 1 (TNFRSF1A), TNFRSF1A (gene 7132)
The test is described as follows: LTEA_HepaRG_TNFRSF1A: Life Technologies and Expression Analysis (LTEA) Assay for Tumor necrosis factor receptor 1 (TNFRSF1A) using HepaRG (AID 2283535). Particulars: mRNA level, 48 h; actives raise or lower the signal. The procedure, abridged: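 Expression of TNFRSF1A in human HepaRG liver cells was measured by qRT-PCR 48 h after chemical dosing (maximum 100 uM). Bidirectional curve fitting used 0.5% DMSO as baseline.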

Read-out in test [9]: Thyroid Hormone Responsive (THRSP), THRSP (gene 7069)
As to the kind of experiment: LTEA_HepaRG_THRSP: Life Technologies and Expression Analysis (LTEA) Assay for Thyroid Hormone Responsive (THRSP) using HepaRG (AID 2283536). Particulars: mRNA level, 48 h; actives raise or lower the signal. The procedure, abridged: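 Differentiated HepaRG cells treated 48 h in serum-free induction medium with 8 half-log concentrations up to 100 uM (0.5% DMSO), duplicates. THRSP mRNA by TaqMan qRT-PCR normalised to ACTB, GAPDH, POLR2A; bidirectional fit versus DMSO.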

Read-out in test [10]: Cellular tumor antigen p53 (Homo sapiens) (UniProt P04637)
As to the kind of experiment: LTEA_HepaRG_TP53: Life Technologies and Expression Analysis (LTEA) Assay for Tumor Protein P53 (TP53) using HepaRG (AID 2283537). As to conditions: mRNA level, 48 h; actives raise or lower the signal. The procedure, abridged:
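Gain or loss of TP53 mRNA signal is scored relative to 0.5% DMSO after 48 h chemical treatment of HepaRG liver cells, tested in duplicate at eight half-log concentrations up to 100 uM.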

Read-out in test [11]: UDP glucuronosyltransferase (UGT1A1), UGT1A1 (gene 54658)
The test is described as follows: LTEA_HepaRG_UGT1A1: Life Technologies and Expression Analysis (LTEA) Assay for UDP glucuronosyltransferase (UGT1A1) using HepaRG (AID 2283538). Particulars: mRNA level, 48 h; actives raise or lower the signal. In a few lines:
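Differentiated human HepaRG cells in serum-free induction medium were exposed in duplicate for 48 h to eight half-log concentrations up to 100 uM in 0.5% DMSO. UGT1A1 mRNA was quantified by TaqMan qRT-PCR, normalized to ACTB, GAPDH and POLR2A, and fitted bidirectionally against DMSO.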

Read-out in test [12]: UDP glucuronosyltransferase (UGT1A6), UGT1A6 (gene 54578)
The test is described as follows: LTEA_HepaRG_UGT1A6: Life Technologies and Expression Analysis (LTEA) Assay for UDP glucuronosyltransferase (UGT1A6) using HepaRG (AID 2283539). Particulars: mRNA level, 48 h; actives raise or lower the signal. In a few lines: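 Endpoint is UGT1A6 transcript induction or loss in a human liver cell line, quantified by TaqMan qRT-PCR 48 h after dosing. Concentrations ran from 100 uM downward in half-log steps in 0.5% DMSO; activity was fitted in both directions versus vehicle.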

Read-out in test [13]: X-box binding protein 1 (XBP1), XBP1 (gene 7494)
The test is described as follows: LTEA_HepaRG_XBP1: Life Technologies and Expression Analysis (LTEA) Assay for X-box binding protein 1 (XBP1) using HepaRG (AID 2283540). Particulars: mRNA level, 48 h; actives raise or lower the signal. The procedure, abridged: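 Human HepaRG monolayers receive test chemical for 48 h across an eight-point half-log series starting at 100 uM. XBP1 mRNA gain or loss is scored against DMSO by qRT-PCR.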

Test [14] can be described thus: LTEA_HepaRG_LDH_cytotoxicity: Cytotoxicity Assessment in the Life Technologies and Expression Analysis (LTEA) Assay (AID 2283563; active means hit-call score of the fitted dose curve at least 0.9, where 1 is the maximum). In a few lines:
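Human HepaRG hepatic cells are treated with test chemicals for 48 h at up to 100 uM in 0.5% DMSO. Cytotoxicity is scored from medium LDH against the vehicle control.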

A short description of test [15]: TOX21_p53_BLA_p2_viability: Viability Assessment in the Tox21 HCT-116 p53 Agonism Beta-lactamase Assay, Phase 2 (AID 2283591; active means hit-call score of the fitted dose curve at least 0.9, where 1 is the maximum;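 further: compound exposure lasted 16 h at 37 °C; actives lower the ATP signal meaning cytotoxicity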). The procedure, abridged: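 HCT116 p53-bla cells, 4000/well, dosed after 5 h plating (217-fold dilution of DMSO stocks) and incubated 16 h at 37C. Viability taken as cellular ATP by CellTiter-Glo luminescence after 30 min RT; signal loss marks cytotoxicity.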

A short description of test [16]: ATG_XTT_Cytotoxicity: Cytotoxicity Assessment in the Attagene TRANS-FACTORIAL HepG2 Assay (AID 2283584; active means hit-call score of the fitted dose curve at least 0.9, where 1 is the maximum;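 on AC50: XTT signal for cell number as viability in transfected HepG2 cells; cells exposed to compound for 24 h before reading; active means loss of viability signal versus DMSO baseline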). The procedure, abridged: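 Transfect HepG2 with GAL4-UAS reporter units, dose compound, incubate 24 h, then measure viable cell number by XTT. Fit concentration response against DMSO baseline.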

Several values for one entry are separate records, joined by “and”; a condition that tells them apart may be missing. Equal entries are not always repeated. Results filed as inconclusive are left out. Activity calls are given as the source filed them. How the source made its calls, unless noted: active means hit-call score of the fitted dose curve at least 0.9, where 1 is the maximum; inactive means score below 0.9.

Sequence of Signal transducer and activator of transcription 3 (Homo sapiens) (P40763 whole entry, looked up): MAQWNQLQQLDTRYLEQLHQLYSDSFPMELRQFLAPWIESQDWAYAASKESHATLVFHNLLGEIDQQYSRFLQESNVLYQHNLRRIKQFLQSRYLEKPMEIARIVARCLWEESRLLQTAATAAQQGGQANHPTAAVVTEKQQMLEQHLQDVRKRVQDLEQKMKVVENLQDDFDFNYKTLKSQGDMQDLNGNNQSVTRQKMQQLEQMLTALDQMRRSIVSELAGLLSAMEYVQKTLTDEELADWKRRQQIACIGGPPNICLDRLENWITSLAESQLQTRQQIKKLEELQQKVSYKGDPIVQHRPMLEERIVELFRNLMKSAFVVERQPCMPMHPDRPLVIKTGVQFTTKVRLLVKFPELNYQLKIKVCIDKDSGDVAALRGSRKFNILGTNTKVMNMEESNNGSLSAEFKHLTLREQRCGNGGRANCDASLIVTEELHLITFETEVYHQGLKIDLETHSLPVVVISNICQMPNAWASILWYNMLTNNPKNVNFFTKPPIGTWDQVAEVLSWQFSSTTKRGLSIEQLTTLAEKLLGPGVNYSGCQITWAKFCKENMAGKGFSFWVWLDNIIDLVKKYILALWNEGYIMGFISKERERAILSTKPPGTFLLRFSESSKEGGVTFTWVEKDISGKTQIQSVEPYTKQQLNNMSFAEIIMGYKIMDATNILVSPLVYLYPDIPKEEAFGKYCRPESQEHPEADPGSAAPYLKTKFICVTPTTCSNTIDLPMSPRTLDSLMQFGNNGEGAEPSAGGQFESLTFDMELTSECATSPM
Sequence of Cellular tumor antigen p53 (Homo sapiens) (P04637 whole entry, looked up): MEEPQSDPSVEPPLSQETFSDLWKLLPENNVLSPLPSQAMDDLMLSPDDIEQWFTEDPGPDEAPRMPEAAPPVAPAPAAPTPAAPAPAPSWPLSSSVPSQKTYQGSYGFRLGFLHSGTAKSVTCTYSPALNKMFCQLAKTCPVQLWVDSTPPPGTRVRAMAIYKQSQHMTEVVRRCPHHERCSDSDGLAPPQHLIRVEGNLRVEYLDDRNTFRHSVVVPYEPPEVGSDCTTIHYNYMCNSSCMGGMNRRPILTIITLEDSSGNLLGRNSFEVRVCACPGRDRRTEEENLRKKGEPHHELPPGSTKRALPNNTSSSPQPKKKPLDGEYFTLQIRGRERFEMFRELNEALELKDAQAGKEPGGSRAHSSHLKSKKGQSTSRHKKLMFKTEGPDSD

With `c1cc2c3c(cccc3c1)CC2`, the outcome in [1], in test [2], in test [3], in test [4], in test [5] and in [6] was inactive. Further, the call in test [7], in test [8], in [9], in test [10], in [11] and in test [12] was inactive. In addition, the compound was called inactive in test [13], in test [14] and in test [15].
Take `Nc1ccc([N+](=O)[O-])cc1Cl`: in test [16], the result was inactive.
`O=[N+]([O-])c1ccc(Cl)c(Cl)c1`: the call in [1], in [2], in [3], in [4], in [5] and in test [6] was inactive. The result in test [7], in test [8], in test [12], in test [13], in [14] and in test [16] was inactive. In addition, the AC50 (in general, the midpoint of the concentration-response curve, whichever way the signal moves) in test [9] was 10.8 µM (active); in [11] it was 13.5 µM (active).
In the case of `CC(Cl)CN(C)C` (centres undefined), the outcome in test [16] was inactive.
The same measure, in the same setting: the entry for `CC(C)(C)c1ccccc1OP(=O)(Oc1ccccc1)Oc1ccccc1` is “inactive”; for `CCCCC(CC)COP(=O)(Oc1ccccc1)Oc1ccccc1` (centres undefined) it is “inactive”.
As for `CCCCCCCc1ccc(O)cc1`, the outcome in [1], in [2], in test [3], in [4], in [5] and in [6] was inactive. The outcome in test [7], in [8], in [9], in [11], in test [12] and in test [13] was inactive. Moreover, in test [14], the compound was called inactive. In addition, the half-maximal activity concentration (AC50) in test [16] was 152 µM (active) and 185 µM (active) and 129 µM (active).
As for `CCOP(=S)(OCC)SCS(=O)(=O)CC`, the compound was called inactive in test [16].
As to `O=C(O)CF`, the compound was called inactive in [16].
Take `O=C(O)C(Cl)Cl`: the result in [1], in test [2], in test [3], in test [4], in [5] and in [6] was inactive. For the same compound, the outcome in [7], in test [8], in test [9], in test [11], in test [13] and in [14] was inactive. In addition, the result in test [16] was inactive. Besides, the AC50 in [12] is 0.312 µM (active).
As for `N#Cc1c(-c2ccc(Cl)cc2)[nH]c(C(F)(F)F)c1Br`, the compound was classed as inactive in test [16].
`Cc1cc(C)c(C(=O)P(=O)(c2ccccc2)c2ccccc2)c(C)c1`: the outcome in test [16] was inactive.
On to `ClC(Cl)c1ccccc1`, for which the outcome in [1], in test [2], in [3], in test [4], in [5] and in [6] was inactive. The call in test [7], in test [8], in test [9], in test [11], in test [12] and in [13] was inactive. In addition, the outcome in [14] and in [16] was inactive.
For the compound `Nc1ccc(Sc2ccc(N)cc2)cc1`, the compound was called inactive in test [16].
Take `Cc1ccc([N+](=O)[O-])cc1C`: the compound was classed as inactive in test [1], in test [2], in [3], in test [4], in [5] and in [6]. Further, the call in [7], in [8], in test [9], in [11], in test [12] and in test [13] was inactive. The outcome in [14] and in test [16] was inactive.
